The text below walks through data of PubChem BioAssay AID1508600 (Functional Genomics Laboratory (NCATS/FGL), 2020).

About 3,700 (7%) of roughly 53,000 sequences were called active. Many of the other results were omitted from the sample, so actives are more common in it than they were. A number with no mark means an inactive call.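 The calls were made as follows: active = gene knockdowns whose robust z-score for IL-1 alpha signal is at least 2 or at most -2, so actives lie on both sides; inactive = the rest.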

This assay is described as follows: Components of the Cytosolic LPS Sensing Pathway: Gene Identification via Genome-wide siRNA Screen. To be noted: RAW264.7 macrophages, IL-1a HTRF, actives lie on both sides, screened at 100 nM (by protocol), cells primed 5 h with Pam3CSK4 first. The text has this: Non-canonical inflammasome activation by cytosolic LPS is a critical component of the host response to Gram-negative bacterial infection, however we lack a comprehensive understanding of the cellular processes that control this pathway. Here we describe a genome-wide siRNA screen to identify genes regulating the mouse macrophage IL-1 alpha response to cytosolic LPS.
RAW264.7 cells were maintained in complete DMEM media, comprising DMEM with 4.5 g/L glucose, 10% FBS (Gemini Bio-Products, West Sacramento, CA), 2 mM Glutamine (Lonza) and 20 mM HEPES (Lonza), hereafter complete DMEM.
The RNAi screen was conducted in 384-well format using the Ambion Silencer Mouse Genome siRNA Library (#4391425), which consists of three unique, nonoverlapping, nonpooled siRNAs for each of 17,000 gene targets. siRNA reagents ([…]) were stamped into 384-well white flat-bottom microplates (Corning, 3570) using a Velocity11 VPrep liquid handling system (Agilent) integrated into a BioCel robotic platform (Agilent) in columns 1-22, leaving columns 23-24 empty for negative (Ambion, Negative control #1) and positive (mouse Casp4) controls, respectively. The median value of each plate's negative control column was used to normalize sample wells, and the positive control was used to assess transfection efficiency and assay performance.
Lipofectamine RNAiMAX Transfection Reagent ([…]; Invitrogen) was added in […] serum-free, antibiotic-free media to plate wells using a Thermo Scientific Matrix WellMate and Microplate Stacker. Plates were incubated for 45 min at room temperature to allow for the sufficient formation of siRNA-lipid complexes. Cells were seeded at a density of 1x10^4 cells per well in 20 microL media containing 20% (vol/vol) FBS without antibiotics. The final concentration of siRNA in each well was 100 nM. Cells were cultured for 48h at 37 degrees C in 5% CO2 before addition of […] of TLR ligand Pam3CSK4 for 5 hours. The medium was then removed, replaced with […] growth media and cell were transfected with […] of LipidA and TransIT-TKO (Mirus) for 24 hour. At the end of the LipidA treatment, […] of supernatant was transferred to a 384 Greiner Bio-one non-binding low volume plate and […] of IL-1a HTRF reagent (Cisbio, 62MIL1APEH) was added and incubated at room temperature overnight. The plates were read on an EnVision plate reader (PerkinElmer). Cell viability was measured by adding 20ul Cell Titer Glo to the original plate and running a luminescence read on the EnVision. The quantified IL-1a signal for each siRNA gene-targeted well was divided by the median of the negative control wells and multiplied by 100 to achieve a negative control normalized value for each well/siRNA. This normalized value was then used to generate a robust z-score by first taking the log of each value and then by subtracting the median and dividing by the […].
On the technique in general: In TR-FRET formats the signal depends on donor and acceptor labels being close together.
Take GGUCCUGAAGAUACAUAUUTT against Taf2: the z-score was -2.42 (active).
Regarding GUUAUCAGGAAGGAAAGCCTT against Sdhaf4, the z-score is 0.248.
Then GGAAUGGAAUACAAAGUCATT against Isg20l2, with -0.305; and GCCACUAAGAAUCAGACAUTT against Ryr1, with -0.382.
With GGCUGAAAAACUCAAUUAUTT against Boll, the z-score is -0.813.
Then GCCAGUAUGCUGUAUGGCUTT against Bcas3, with -0.712.
Then GGAUCAAGCCGAACAGUUCTT against Pigk, with 2.34 (active).
To GGGUAGUCACUCAAUAAAUTT against Pear1 belongs -0.54.
As for GCGGUUCGCUGUUUGUUUCTT against Zbtb11os1, the z-score was 2.54 (active).
Then GCUCACCCAACAAUAUCCATT against Slc17a8, with -0.881; and CGCCGGAAGUUCUACCACUTT against Tmem205, with 0.223.
For GCUGUUCAUAUAUCUUGCUTT against Olfr1386, the z-score is 1.17.
On to GCCACUGGUUCACCAUGCATT against Ugt1a9, for which the z-score is -0.52.
Then GGAGGAUCUUGAGUUGGAGTT against Nupr1l, with 2.32 (active); and GGCAAUGUUUUUCUUGUUGTT against 9330132A10Rik, with -1.12; and GGGAAUGACUCCACAUUGCTT against Limd1, with 2.01 (active).
Turning to GCCCAGUCAAGACUAUUCGTT against Csnk2b, the z-score was 1.58.
Then CCUGUAUACUAUCACUUGUTT against Casp8, with 0.103; and CCGGUUACAAACUCAACUGTT against Syne3, with -0.285.
To CCAUUAUUCUAGUGUCCUATT against Olfr1368 belongs -0.753; to GCCCUUUGACAAUUUGUUUTT against Stra6l, -0.661.
With GCAUUAUGGAAAGUUGGAGTT against Gabra4, the z-score is 0.915.
Consider CCGCGUCUUGCUAUGGAAGTT against Baiap2l2, for which the z-score is 0.79.
With GGCCCAAGAGAUUGAUCAATT against Ivd, the z-score was -0.565.
With GGAGCAAGUGAUGAUGACCTT against Pkp1, the z-score was -0.263.
To GGAAGAAAGUGAGCCUUGUTT against Senp6 belongs -2.14 (active); to GGCAUUUAUUAUCAGGCUGTT against Pes1, 0.665; to CCAAUUGUGAGAAGAGUGUTT against Cog7, -0.46.
On to GGUGAAAACGUGGUUCCAGTT against Bsx, for which the z-score is -0.0072.
As to GGCAGUCUCAGGUUAUCUCTT against Zfp445, the z-score is 0.406.
To GGAAGCUUACAUUGUGAAGTT against Unc5c belongs -0.735.
Then CCAAGUCUUUGCCUACGUGTT against Dsn1, with 2.39 (active); and CCUUACCACUUGAAGAUGGTT against Ephx1, with -1.2.
As to GGAGAUUCACUUUCUAUCUTT against B3gnt9, the z-score was 0.656.
Then GCCAGUACGAAGUGAUCUGTT against Ackr4, with 2.8 (active).
To CGUGUGAAGUAAAGAUGUUTT against Mrpl57 belongs 0.212.
Then GGUUGCUUGGAAUUAAAAGTT against Klhl1, with -1.58; and GGCCAUUGAGCUCAACCCUTT against Sgta, with -1.88.
Regarding GCAUUUCGAAGUGCCCUUGTT against Gpr146, the z-score was 1.22.
To GGCACCAAUUACAAGAAAATT against V1rg10 belongs 0.257.
As to GGUUGAGUGUUUGAAGUCATT against Slc38a11, the z-score was -1.9.
To GGACUAGCAGUAAUAAAAGTT against Zdhhc9 belongs -2.37 (active).
In the case of CCCUAAUGAAUGGUCUCAUTT against Tmem74, the z-score was -0.176.
As to CCGUAUUGUCACUUGUGGGTT against Arpc1a, the z-score was 0.479.
On to GGUACUUUACACUGAACAATT against Serpinb13, for which the z-score is 2.91 (active).
To GGGAAUAAUCUACAAGCCATT against Ccdc121 belongs 1.92; to CCCAUCAUCUUCCCAUUCGTT against Olfr146, -0.204.
In the case of GGAAAAGUUAGCGUGUAAUTT against Prkcz, the z-score is -1.66.
To GGGAUGUGAAAUGCACCUUTT against Rftn1 belongs -1.03; to GGAGAAGUUUGAAGAGAUGTT against Cct5, -2.24 (active).
In the case of GCCUAACCUGGUAUCCCAGTT against Zfp92, the z-score was -1.03.
Then GGAAGAGACUUAUAAUGGUTT against Olfr1214, with 1.28; and GUUUCUGGAGACGGUGGAGTT against Rpl10a, with 1.74.
Then GGGCAAAUUAUGCUGUCAUTT against Tomm20, with -1.7.
To GGUGUACCUCUGAAAAAAATT against Zbp1 belongs -1.5.
Turning to GGAGUAACAACACAACAUUTT against Mab21l1, the z-score is 1.43.
In the case of GGAUAUUUCAGUUGGCGGGTT against Lama2, the z-score was -0.158.
On to CCCAGGAAGCCUUUGAUCUTT against Gmnn, for which the z-score is 0.263.
In the case of CCUGCAUGCCUAUGUGCGUTT against Ace, the z-score was 2.89 (active).
To GGUGGUGAGAUAGAGAAAUTT against C1qc belongs -0.115; to GGAAAAACAGUGCAGAUGGTT against Smchd1, 0.228.
Then GGCACAGAUUGUGGUGAAGTT against Ccdc43, with -0.518; and GGUUUAAGAAAAAAGGAGCTT against Rab43, with -0.182; and GGUGGAAUAUUUCAUGGACTT against Csnk2a1, with 3.43 (active).
Then GGGUACGUUCAAGUGCUUCTT against Agtpbp1, with 1.74; and CCAACUGCACUGUCAAACUTT against Tbcc, with -0.224; and GGGAGAGAGAAAAAGAAAATT against Park7, with 0.94.
In the case of GGGAAGAAAAUCAAACUCATT against Fabp1, the z-score was 0.504.
For CCAGUUAAAAAGGUUCCAATT against Ccdc169, the z-score is 1.46.
To GGAUGAACUAUACCAUGGCTT against Tmem132c belongs 1.07.
Take GCUCUGCAUGACCUUACCUTT against Ugt2b1: the z-score is 0.245.
For the sequence GGCAUUGGCAUUUUUAUAGTT against 9530056K15Rik, the z-score was -0.879.
Consider GGAACAAGUACAUACUUAUTT against Frs2, for which the z-score was 2.09 (active).
With GCCGUUCACCAUGAAAUGGTT against Prkci, the z-score is -0.898.
Regarding GGCCUUUGCACGUGGAUUGTT against Zfp420, the z-score is -0.221.
Then GCUGGAUAUUUCUAAGUAUTT against A26c3, with 1.9; and GAAAAAAUCUAUCUACCCUTT against Hoxb4, with -0.219; and CGGGCUGGAAGAAAUCUCUTT against Rhox3a, with 0.771.
Then GCAAAGCCUUACCAUGUAATT against Ighg, with 1.33.
To GGAGUGAUCAUCUAUAAUUTT against Rnf133 belongs 2.12 (active).
In the case of GGAUUUCAAACACGUCUUUTT against Asic5, the z-score was 0.222.
Then GGCUUUGUCUACACUUUCATT against Olfr1308, with -1.02; and GGCCUUUAAUUUCUUACACTT against Akt1s1, with -0.6; and CCCGUGCCUUCCUUAAAGCTT against Ggt6, with 0.327.
Then GGCUCAUUCCUCUUCUUCCTT against Serhl, with -3.08 (active); and CCCAGGGUGUCAAUCUAAATT against Cby1, with -0.381.
Regarding GCGAAAACUUCGGAUCUAUTT against Smarcd2, the z-score is 1.29.
Then GCCUUUUAAUAGAUGUCAUTT against Vta1, with -0.201.
In the case of GGAGUCCUUUCGUUCUAUCTT against Rab2a, the z-score is -0.319.
Regarding GCUCAGAAAUCGGCUCAGATT against Ssbp2, the z-score is -1.66.
As to CCAAGGGUUGCUUCGAGCATT against Upk1a, the z-score is -0.489.
In the case of CCACCAAGGAGACAUAGAUTT against Nans, the z-score is 2.85 (active).
GGAUACGAUCCAGUGUGCCTT against Lyzl4: the z-score was 1.04.
With GGCCUGACUUUUUGUCUUATT against Klhl15, the z-score is 1.09.
GGAUACAAUGCAACUGUCCTT against Kif4: the z-score was -1.08.
In the case of GGAUCUAUCUCUAGUCCCGTT against Zfp358, the z-score was -1.74.
For the sequence GGAUGAAAACACUGAAUACTT against Olfr644, the z-score was -0.714.
Then GGAUGCCUGAGUGCUACAUTT against Lsm4, with -0.837; and GCAUACAAAUGCACAUUGATT against Lsg1, with 2.69 (active).
To CCUACGUCAUUUCAGCACCTT against Hc belongs 0.356; to GGAGCCUCCAAGUUGUAAGTT against Ifi27l2b, 0.748.
In the case of CCUUCCACAAAUACUCAGGTT against S100a4, the z-score was 0.562.
On to GGGUCGUAAUGAGUUCUGGTT against Med1, for which the z-score was 0.83.
To GGAUGAGGGAACGUACAUUTT against Il18r1 belongs 5.74 (active).
CGAAAACAAUUACGUCUAUTT against Rfwd3: the z-score is 1.15.
On to GCUCUAAAUGAACAUCUCATT against Snai3, for which the z-score was 0.322.
Take CGACGACUAGACCUCAUCUTT against Dtx4: the z-score was -0.624.
Then GGAGUUUGUAACCCUCCUGTT against Cabp7, with 1.07.
